From PubChem BioAssay AID588853 (National Center for Advancing Translational Sciences (NCATS), 2011) come the findings set out here.

Activity calls are given as the source filed them.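 Rule for the calls: active = glucocerebrosidase seen by eye moving to lysosomes in immunostained patient skin cells after 5 µM compound; inconclusive = microscope result judged unclear; inactive = no movement seen.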

This test deals with Lysosomal acid glucosylceramidase (Homo sapiens) (UniProt P04062). Briefly: qHTS for Activators of Human Glucocerebrosidase as a Potential Chaperone Treatment of Gaucher Disease: Fibroblast Translocation. Conditions: Gaucher patient fibroblasts, GCase lysosomal translocation, immunofluorescence. The source says: Glucocerebrosidase (GCase) catalyzes the hydrolysis of beta-glucocerebroside to glucose and ceramide in lysosomes. Mutations in the glucocerebrosidase gene result in Gaucher disease, an autosomal recessive lysosomal storage disorder. Many of the mutations encountered in patients with Gaucher disease are missense alterations that may cause misfolding, decreased stability and/or mistrafficking of this lysosomal protein. […] However, the enhancement of enzyme activity by the chaperone action of an enzyme inhibitor must be balanced against the direct inhibition of the enzyme. An enzyme activator could also function as a chaperone by binding to the enzyme and helping to correct its misfolding and mistrafficking. Activators for GCase have not yet been identified, and they may have better therapeutic potential than inhibitors. Therefore the discovery and development of chemical activators may provide a new strategy for the chaperone therapy. The probe that has been identified was tested in a chaperone translocation experiment in human fibroblasts. This assay attempts to quantitate translocated glucocerebrosidase protein in patient-derived fibroblasts following extended compound incubation. The fibroblasts tested in this experiment were homozygous either for N370S glucocerebrosidase or wildtype GCase. NIH Chemical Genomics Center [NCGC] […]
Sequence of Lysosomal acid glucosylceramidase (Homo sapiens) (P04062 whole entry N409S): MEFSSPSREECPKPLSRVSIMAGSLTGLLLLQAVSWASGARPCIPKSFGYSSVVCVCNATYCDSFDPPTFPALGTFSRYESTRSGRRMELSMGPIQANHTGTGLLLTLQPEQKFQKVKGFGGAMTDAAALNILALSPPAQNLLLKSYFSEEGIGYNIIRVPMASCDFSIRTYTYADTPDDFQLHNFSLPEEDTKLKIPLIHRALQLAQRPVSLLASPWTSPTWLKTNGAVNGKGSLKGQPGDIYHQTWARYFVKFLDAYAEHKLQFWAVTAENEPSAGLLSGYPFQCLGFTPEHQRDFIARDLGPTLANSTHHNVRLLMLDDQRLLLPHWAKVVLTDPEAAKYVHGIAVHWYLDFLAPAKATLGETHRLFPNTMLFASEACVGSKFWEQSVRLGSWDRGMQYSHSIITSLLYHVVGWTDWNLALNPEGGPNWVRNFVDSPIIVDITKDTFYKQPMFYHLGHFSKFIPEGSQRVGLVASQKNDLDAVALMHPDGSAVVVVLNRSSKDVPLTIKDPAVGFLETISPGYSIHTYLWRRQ
As for `CN(C(=O)CNC(=O)c1ccccc1OCC(=O)Nc1ccc(Br)cc1)c1ccccc1`, the outcome was “active; yes”.
Turning to `C#Cc1ccc(NC(=O)c2cnn3c(C)cc(C)nc23)cc1`, the outcome is “active; yes”.
